# Assay results published in PubChem BioAssay (NCATS).
# Results filed as inconclusive are left out. Activity calls are given as the source filed them. Calls follow the shape of the dose curve; as a rule, active = well fitted cell-killing curve with a large enough effect; inconclusive = small, poorly fitted or top-dose-only effect, or effect the other way; inactive = flat fitted curve, though single readings scatter.
# System: Tov112D
# Test: Primary qHTS to identify gynecologic anti-cancer compounds using libraries of approved drugs and bioactive compounds (AID 1345084); also: nearly all actives have a fitted effect of over 55% in size
# Conditions: Gynecologic cancer cell panel viability, ATPlite luminescence, 48 h; series mostly up to 57.5 µM; activity change, negative = cytotoxicity: at the top concentration
# In short: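 Measured: luminescence after ATPlite addition (15 min, RT). Exposure: 48 h, 37 C, 5% CO2.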
# % is scaled to controls: 0 for no effect and ±100 for the full control effect; potency is read from the fitted curve at half-maximal effect.
Structure (SMILES),Potency,"activity change, negative = cytotoxicity"
C=C(c1ccc(C(=O)O)cc1)c1cc2c(cc1C)C(C)(C)CCC2(C)C,inactive,–
CN(C)C(=O)[C@H](O)[C@H](Cc1ccccc1)NC(=O)c1cc2cc(Cl)ccc2[nH]1,–,1.98% (inactive)
CCC(C)(Oc1ccc(C2(c3ccc(OC(C)(CC)C(=O)O)cc3)CCCCC2)cc1)C(=O)O (stereo unspecified),inactive,–
CCCCc1ccc2nc(NC(=O)OC)[nH]c2c1,0.251 µM (active),–
Cc1nc(Nc2ncc(C(=O)Nc3c(C)cccc3Cl)s2)cc(N2CCN(CCO)CC2)n1,inactive,–
COc1ccccc1N1CCN(CCN(C(=O)C2CCCCC2)c2ccccn2)CC1,–,1.75% (inactive)
COc1cc2c(N3CCN(C(=O)Nc4ccc(OC(C)C)cc4)CC3)ncnc2cc1OCCCN1CCCCC1,inactive,–
Cc1ccc(C(=O)c2cc(O)c(O)c([N+](=O)[O-])c2)cc1,–,-3.58% (inactive)
O=C(O)CCNC(=O)c1ccc(N=Nc2ccc(O)c(C(=O)O)c2)cc1,–,4.36% (inactive)
Clc1ccc(C(Cn2ccnc2)OCc2ccsc2Cl)c(Cl)c1 (stereo unspecified),–,-3.21% (inactive)
Cc1cc(C2CCCCC2)n(O)c(=O)c1,7.08 µM (active),–
COC(=O)N[C@H](C(=O)N[C@@H](Cc1ccccc1)[C@@H](O)CN(Cc1ccc(-c2ccccn2)cc1)NC(=O)[C@@H](NC(=O)OC)C(C)(C)C)C(C)(C)C,–,-2.52% (inactive)
Nc1cc(C(Cl)=C(Cl)Cl)c(S(N)(=O)=O)cc1S(N)(=O)=O,–,10.3% (inactive)
CCCS(=O)c1ccc2nc(NC(=O)OC)[nH]c2c1 (stereo unspecified),8.91 µM (active),–
Cc1cc2c(s1)Nc1ccccc1N=C2N1CCN(C)CC1,inactive,–
CN1CCC(=C2c3ccccc3CCc3sccc32)CC1,–,-13.7% (inactive)
